Measured values published in PubChem BioAssay (Tox21).
Inconclusive results are not listed. Active and inactive are the calls of the source. Unless noted, calls follow the shape of the dose curve; as a rule, active = well fitted curve in the direction sought with a large enough effect in the repeat runs; inconclusive = weak or mixed curves; inactive = no such curve, though single readings can be large; an effect the other way counts as inactive or inconclusive.

Columns and labels:
[1] = qHTS assay to identify small molecule antagonists of the sonic hedgehog signaling (Shh) pathway (AID 1259369; calls by dose curve; also: nearly all actives have a fitted effect of over 45% in size); settings: NIH/3T3 Gli1-Luc reporter, Shh antagonist, luminescence 24 h; series mostly up to 92.4 µM
How it was run: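 Screening used 3T3Gli1-Luc cells at 2,000 per well, compounds delivered in DMSO, and conditioned medium as agonist stimulus; plates incubated 24hr at 37 C and 5% CO2 before a 30min luciferase step.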

[2] = qHTS assay to identify small molecule agonists of the androgen receptor (AR) signaling pathway in the presence of an antagonist - cell viability counter screen (AID 1259379); settings: MDA-kb2 viability, CellTiter-Fluor, 16 h; series mostly up to 92.4 µM;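 also: MDA-kb2 human breast cancer cells carrying an MMTV luciferase reporter; nearly all actives have a fitted effect of over 25% in size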
How it was run: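 In MDA-kb2 cells (human breast carcinoma, MMTV-luciferase), compounds at 15 concentrations plus 3.0uM nilutamide; 16 hr, 37C, 0% CO2; CellTiter-Fluor fluorescence read for viability.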

[3] = qHTS assay to identify small molecule agonists of the estrogen receptor beta (ER-beta) signaling pathway - cell viability counter screen (AID 1259380); settings: ER-beta-bla HEK293T viability, CellTiter-Glo luminescence, 16 h; series mostly up to 92.4 µM; also: nearly all actives have a fitted effect of over 30% in size
How it was run: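 Viability of ER-beta-UAS-bla HEK293T cells was determined by CellTiter-Glo luminescence following 16 hr treatment with test compounds at 37C.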

[4] = qHTS assay to identify small molecule antagonists of the estrogen receptor beta (ER-beta) signaling pathway - cell viability counter screen (AID 1259382); settings: ER-beta-UAS-bla HEK293T viability, CellTiter-Glo luminescence, 16 h; series mostly up to 92.4 µM;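 also: HEK293T cells carrying ER-beta-UAS-bla reporter stimulated with estradiol; nearly all actives have a fitted effect of over 55% in size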
How it was run: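 Tox21 10K library tested in qHTS format on ER-beta-bla HEK293T cells stimulated with 1nM E2; 16 hr treatment at 37C. Same-well CellTiter-Glo luminescence served as the cell viability measure.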

[5] = target: Thyrotropin receptor (Homo sapiens) (UniProt P16473); experiment: qHTS assay to identify small molecule antagonists of the thyroid stimulating hormone receptor (TSHR) signaling pathway (AID 1259385; calls by dose curve; also: nearly all actives have a fitted effect of over 20% in size); settings: TSHR-HEK293 cAMP HTRF, TSH-stimulated antagonist mode; series mostly up to 92.4 µM
Sequence of Thyrotropin receptor (Homo sapiens) (P16473 whole entry, looked up): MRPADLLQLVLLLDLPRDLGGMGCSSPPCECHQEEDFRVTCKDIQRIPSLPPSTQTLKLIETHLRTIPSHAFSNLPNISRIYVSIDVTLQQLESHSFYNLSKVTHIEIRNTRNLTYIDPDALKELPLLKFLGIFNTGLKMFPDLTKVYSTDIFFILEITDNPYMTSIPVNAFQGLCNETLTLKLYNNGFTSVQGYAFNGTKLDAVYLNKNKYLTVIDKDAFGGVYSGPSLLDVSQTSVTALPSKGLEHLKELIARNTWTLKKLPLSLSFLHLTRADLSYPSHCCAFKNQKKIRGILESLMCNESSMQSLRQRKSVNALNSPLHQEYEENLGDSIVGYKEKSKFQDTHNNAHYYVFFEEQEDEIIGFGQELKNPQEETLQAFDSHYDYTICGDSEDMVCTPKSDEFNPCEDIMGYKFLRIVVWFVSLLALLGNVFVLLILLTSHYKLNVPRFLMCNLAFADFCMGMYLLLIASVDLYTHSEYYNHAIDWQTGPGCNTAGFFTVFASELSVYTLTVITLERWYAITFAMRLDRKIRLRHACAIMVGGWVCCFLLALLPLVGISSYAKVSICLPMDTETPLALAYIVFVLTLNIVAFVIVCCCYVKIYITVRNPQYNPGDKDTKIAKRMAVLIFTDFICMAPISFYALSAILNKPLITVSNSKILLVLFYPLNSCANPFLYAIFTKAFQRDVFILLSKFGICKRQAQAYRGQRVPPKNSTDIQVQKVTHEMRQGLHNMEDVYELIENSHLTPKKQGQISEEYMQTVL
How it was run: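 TSHR-HEK293 cells (800/well) plated 18 h, then compounds with Ro20-1724 and TSH at 1.5 ng/mL final, 30 min at room temperature. cAMP quantified by HTRF (cAMP-d2/anti-cAMP-cryptate, 1 h); 15 concentrations in triplicate.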

[6] = qHTS assay to identify small molecule agonists of the estrogen receptor alpha (ER-alpha) signaling pathway in the presence of an antagonist - cell viability counter screen (AID 1259386); settings: VM7Luc4E2 viability, CellTiter-Fluor fluorescence, 22 h; series mostly up to 92.4 µM;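 also: cells exposed to compounds for 22 h at 37 °C before the viability read; nearly all actives have a fitted effect of over 30% in size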
How it was run: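 Fluorescent CellTiter-Fluor viability signal from VM7Luc4E2 cells, with the reagent added during the final hour of a 22hr compound exposure at 37C in the presence of 10.0nM ICI-182,780.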

[7] = target: Progesterone receptor (Homo sapiens) (UniProt P06401); experiment: qHTS assay to identify small molecule agonists of the progesterone receptor (PR) signaling pathway (AID 1346784; calls by dose curve; also: nearly all actives have a fitted effect of over 30% in size); settings: PR-UAS-bla HEK293T, beta-lactamase FRET ratio, 16 h; series mostly up to 92.4 µM
Sequence of Progesterone receptor (Homo sapiens) (P06401 whole entry, looked up): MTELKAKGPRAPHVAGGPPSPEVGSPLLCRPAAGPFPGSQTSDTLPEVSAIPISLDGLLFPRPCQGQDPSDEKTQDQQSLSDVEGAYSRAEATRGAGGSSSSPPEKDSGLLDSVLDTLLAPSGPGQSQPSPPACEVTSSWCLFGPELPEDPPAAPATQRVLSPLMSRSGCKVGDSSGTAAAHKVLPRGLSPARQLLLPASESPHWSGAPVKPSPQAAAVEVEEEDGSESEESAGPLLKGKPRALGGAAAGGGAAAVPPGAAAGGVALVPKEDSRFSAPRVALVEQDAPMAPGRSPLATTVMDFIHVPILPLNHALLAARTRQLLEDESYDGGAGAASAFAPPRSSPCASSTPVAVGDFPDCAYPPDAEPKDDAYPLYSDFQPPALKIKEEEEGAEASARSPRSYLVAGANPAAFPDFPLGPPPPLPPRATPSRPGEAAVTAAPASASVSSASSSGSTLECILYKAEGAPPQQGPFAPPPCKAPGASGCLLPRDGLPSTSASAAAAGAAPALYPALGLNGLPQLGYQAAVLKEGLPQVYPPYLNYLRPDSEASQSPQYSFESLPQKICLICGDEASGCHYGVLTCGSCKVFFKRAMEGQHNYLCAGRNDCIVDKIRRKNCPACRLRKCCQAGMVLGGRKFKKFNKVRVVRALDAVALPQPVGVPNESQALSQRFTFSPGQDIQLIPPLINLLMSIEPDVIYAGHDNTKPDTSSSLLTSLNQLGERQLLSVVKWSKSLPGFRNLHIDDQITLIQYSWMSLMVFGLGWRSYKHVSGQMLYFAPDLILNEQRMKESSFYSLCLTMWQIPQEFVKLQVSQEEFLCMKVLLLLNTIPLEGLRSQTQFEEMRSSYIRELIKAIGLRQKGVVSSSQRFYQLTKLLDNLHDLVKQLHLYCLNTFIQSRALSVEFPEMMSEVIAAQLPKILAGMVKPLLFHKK
How it was run: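 PR-UAS-bla HEK 293T cells (beta-lactamase reporter under UAS) in 2% charcoal-stripped FBS, dosed with 23 nL compound after 6 hr, incubated 16hr at 37C. LiveBLAzer B/G FRET substrate added, fluorescence read after 2 hours.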

[8] = target: Progesterone receptor (Homo sapiens) (UniProt P06401); experiment: qHTS assay to identify small molecule antagonists of the progesterone receptor (PR) signaling pathway (AID 1346795; active = well fitted inhibition curve with a large enough effect in the signal ratio in the repeat runs, not every such curve was filed as active; the % refers to the signal ratio); settings: PR-UAS-bla HEK293T, beta-lactamase FRET ratio, 16 h; series mostly up to 92.4 µM
How it was run: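 PR-UAS-bla HEK293T cells with beta-lactamase reporter under UAS control, in 2% charcoal-stripped FBS, treated with compounds plus 1 nM promegestone (R5020, final) for 16 hr at 37C. Read-out: FRET beta-lactamase substrate fluorescence after 2 hr at room temperature.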

[9] = qHTS assay to identify small molecule antagonists of the progesterone receptor (PR) signaling pathway - cell viability counter screen (AID 1346798); settings: PR-UAS-bla HEK293T viability, CellTiter-Glo luminescence, 16 h; series mostly up to 92.4 µM; also: nearly all actives have a fitted effect of over 50% in size
How it was run: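 PR-UAS-bla HEK293T cells, 3,000/well in 2% charcoal-stripped FBS medium, dosed with compounds plus R5020 agonist and incubated 16 h at 37C. Viability then measured in the same wells by CellTiter-Glo luminescence after 30 min at RT.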

[10] = qHTS assay to identify small molecule agonists of the progesterone receptor (PR) signaling pathway - cell viability counter screen (AID 1346799; calls by dose curve; also: nearly all actives have a fitted effect of over 45% in size); settings: PR-UAS-bla HEK293T viability, CellTiter-Glo luminescence, 16 h; series mostly up to 92.4 µM
How it was run: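 Counter screen in the PR-UAS-bla HEK293T wells (2% charcoal-stripped FBS, 16 h compound exposure at 37 C) after the bla read. CellTiter-Glo added, 30 min at room temperature, luminescence read as cell viability.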

[11] = qHTS assay to identify small molecule antagonists of the TGF-beta/Smad signaling pathway - cell viability counter screen (AID 1346824); settings: SBE-bla HEK293T viability, CellTiter-Glo luminescence; series mostly up to 76.8 µM; also: nearly all actives have a fitted effect of over 50% in size
How it was run: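 SBE-bla HEK 293T cells, incubated overnight, then compound plus 0.25 ng/mL TGF-beta1 (stock added) for 5 hr at 37 C. Viability was read in the same wells by CellTiter-Glo luminescence after 30 min at room temperature.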

[12] = qHTS assay to identify small molecule agonists of the TGF-beta/Smad signaling pathway - cell viability counter screen (AID 1346829); settings: SBE-bla HEK293T viability, CellTiter-Glo luminescence, 5 h; series mostly up to 76.8 µM; also: top concentration of the series differs between compounds; nearly all actives have a fitted effect of over 45% in size
How it was run: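 CellTiter-Glo luminescence readout; SBE-bla HEK 293T cells, overnight plating, compound 5 hr at 37 C/5% CO2, then bla substrate 2 hr RT, then CellTiter-Glo 30 min RT.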

[13] = qHTS assay to identify small molecule agonists of the TGF-beta/Smad signaling pathway (AID 1346859; active = well fitted activation curve with a large enough effect in the signal ratio in the repeat runs, not every such curve was filed as active; the % refers to the signal ratio); settings: SBE-bla HEK293T, TGF-beta/Smad beta-lactamase reporter, 5 h; series mostly up to 76.8 µM
How it was run: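 SBE-bla HEK293T cells plated overnight, then compound exposure for 5 h at 37 C. Beta-lactamase reporter read with LiveBLAzer B/G FRET substrate after 2 h at room temperature, fluorescence at 405 nm excitation, 460/530 nm emission.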

[14] = target: Thyrotropin-releasing hormone receptor (Homo sapiens) (UniProt P34981); experiment: qHTS assay to identify small molecule agonists of the thyrotropin-releasing hormone receptor (TRHR) signaling pathway (AID 1346891; calls by dose curve); settings: TRHR-HEK293 calcium fluorescence, agonist mode; series mostly up to 57.6 µM
Sequence of Thyrotropin-releasing hormone receptor (Homo sapiens) (P34981 whole entry, looked up): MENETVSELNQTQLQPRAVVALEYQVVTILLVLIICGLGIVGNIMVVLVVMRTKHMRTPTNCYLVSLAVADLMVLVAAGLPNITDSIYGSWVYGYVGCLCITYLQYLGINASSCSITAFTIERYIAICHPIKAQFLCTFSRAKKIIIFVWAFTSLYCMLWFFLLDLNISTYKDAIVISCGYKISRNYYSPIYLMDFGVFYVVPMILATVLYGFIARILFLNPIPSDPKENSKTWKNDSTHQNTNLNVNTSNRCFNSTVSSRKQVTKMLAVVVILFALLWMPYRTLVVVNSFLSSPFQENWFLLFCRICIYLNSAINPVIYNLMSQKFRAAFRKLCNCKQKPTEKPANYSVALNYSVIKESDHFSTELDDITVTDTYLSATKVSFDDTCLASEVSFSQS
How it was run: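 HEK293 cells expressing TRHR plated 18 h at 37 C/5% CO2, calcium dye-loaded 2 h at 37 C, then compound added (agonist mode); kinetic calcium fluorescence read 3 min at 1 s intervals; 15 concentrations in triplicate.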

[15] = target: Estrogen receptor (Homo sapiens) (UniProt P03372); experiment: qHTS assay to identify small molecule agonists of the estrogen receptor alpha (ER-alpha) signaling pathway in the presence of an antagonist (AID 1259383; calls by dose curve; also: top concentration of the series differs between compounds; nearly all actives have a fitted effect of over 15% in size); settings: VM7Luc4E2 cells, ERE-luciferase, +ICI-182,780, 22 h; series mostly up to 92.4 µM
Sequence of Estrogen receptor (Homo sapiens) (P03372 whole entry, looked up): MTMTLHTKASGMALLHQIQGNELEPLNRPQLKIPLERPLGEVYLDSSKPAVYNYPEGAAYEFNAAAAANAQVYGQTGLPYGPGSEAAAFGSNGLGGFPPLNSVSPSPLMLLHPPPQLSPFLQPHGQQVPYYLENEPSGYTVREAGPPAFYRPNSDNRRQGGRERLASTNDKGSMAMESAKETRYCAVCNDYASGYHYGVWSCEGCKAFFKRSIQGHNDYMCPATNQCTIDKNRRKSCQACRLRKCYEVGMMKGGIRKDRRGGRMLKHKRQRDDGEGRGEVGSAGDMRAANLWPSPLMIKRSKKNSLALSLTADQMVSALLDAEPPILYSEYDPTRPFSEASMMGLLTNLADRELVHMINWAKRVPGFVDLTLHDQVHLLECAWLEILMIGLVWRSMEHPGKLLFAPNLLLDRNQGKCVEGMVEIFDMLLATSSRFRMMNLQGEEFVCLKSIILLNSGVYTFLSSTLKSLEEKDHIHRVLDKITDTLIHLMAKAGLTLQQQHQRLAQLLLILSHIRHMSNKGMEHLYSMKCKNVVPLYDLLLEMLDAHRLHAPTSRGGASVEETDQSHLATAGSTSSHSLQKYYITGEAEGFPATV
How it was run: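 In VM7Luc4E2 cells, 4,000 per well, compounds at 15 concentrations were co-incubated 22hr at 37C with 10.0nM final ICI-182,780. Luminescence from the stably transfected 4×ERE-luciferase reporter was recorded 30min after ONE-Glo addition.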

[16] = qHTS assay to identify small molecule agonists or antagonists of the thyroid stimulating hormone receptor (TSHR) signaling pathway - wild type cell line counter screen (AID 1259384; calls by dose curve); settings: HEK293 wild type, cAMP HTRF counter-screen, stronger effect = higher value; series mostly up to 92.4 µM
How it was run: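 Wild-type Hek293 cells, 800/well, 18 h at 37C, then compound with Ro20-1724 for 30 min RT. cAMP by HTRF (cAMP-d2/anti-cAMP cryptate), 1 h RT, fluorescence read. 15 concentrations, triplicates.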

[17] = target: Thyrotropin-releasing hormone receptor (Homo sapiens) (UniProt P34981); experiment: qHTS assay to identify small molecule antagonists of the thyrotropin-releasing hormone receptor (TRHR) signaling pathway (AID 1346877; active = well fitted inhibition curve with a large enough effect in the repeat runs, not every such curve was filed as active); settings: TRHR-HEK293, TRH-induced calcium fluorescence, antagonist mode; series mostly up to 51.3 µM
How it was run: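 In this cell-based calcium flux format, HEK293 cells expressing TRHR received test compound for 5 min before the agonist TRH (1 nM final). Dye loading lasted 2 h at 37 °C.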
% is scaled to controls: 0 for no effect and ±100 for the full control effect.

NCCCC(N)(C(=O)O)C(F)F (stereo not drawn)
inactive: Potency [1] | Potency [2] | Potency [3] | outcome [4] | outcome [5] | Potency [6] | Potency [7] | Potency [8] | Potency [9] | Potency [10] | outcome [11] | outcome [12] | outcome [13] | Potency [14]

COc1cccc(OC)c1C(=O)N[C@@H]1C(=O)N2[C@@H]1SC(C)(C)[C@@H]2C(=O)O
inactive: Potency [1] | Potency [2] | Potency [3] | outcome [4] | outcome [5] | Potency [6] | Potency [10] | outcome [11] | outcome [12] | outcome [13]

CC/C=C\CCOC(C)OCC (stereo not drawn)
inactive: Potency [1] | Potency [2] | Potency [3] | outcome [15] | outcome [16] | outcome [5] | Potency [6] | Potency [8] | Potency [9] | Potency [10] | outcome [11] | outcome [12] | outcome [13] | outcome [17] | Potency [14]

CCCC(C)C(=O)OCC (stereo not drawn)
inactive: Potency [1] | Potency [2] | Potency [3] | outcome [4] | outcome [15] | outcome [16] | outcome [5] | Potency [6] | Potency [7] | Potency [8] | Potency [9] | Potency [10] | outcome [11] | outcome [12] | outcome [13] | outcome [17] | Potency [14]

Cc1cc(C)c(N=Nc2c(O)c(S(=O)(=O)O)cc3cc(S(=O)(=O)O)ccc23)cc1C
inactive: activity change, negative = inhibition [1] 9.78% [at 8.39 µM] | activity change, negative = cytotoxicity [2] -11.3% [at 8.39 µM] | activity change, negative = cytotoxicity [3] -5.12% [at 8.39 µM] | activity change, negative = cytotoxicity [4] 8.89% [at 8.39 µM] | activation [15] -2.23% [at 8.39 µM] | activity change, negative = inhibition [5] -1.06% [at 8.39 µM] | activity change, negative = inhibition [8] 2.15% [at 8.39 µM] | activity change, negative = cytotoxicity [9] 1.98% [at 8.39 µM] | activity change, negative = cytotoxicity [10] 0% [at 8.39 µM] | viability change, negative = cytotoxic [11] -0.1% [at 6.97 µM] | activity change, negative = cytotoxicity [12] -4.86% [at 6.97 µM] | activation [13] 0.0984% [at 6.97 µM]

CN(C)CCN(C)CCN(C)C
inactive: Potency [1] | Potency [2] | Potency [3] | outcome [4] | outcome [15] | outcome [16] | Potency [6] | Potency [7] | Potency [8] | Potency [9] | Potency [10] | outcome [11] | outcome [12] | outcome [17] | Potency [14]
